D1 PAM = potentiators of human D1 dopamine receptor; P21728; 360,000 tested, 0.036% active; potentiation, % at 10 µM; HEK293 TREx D1 cells, calcium flux, dopamine EC20 potentiation; AID 504651; in the data active = potentiation above about 30%
Target sequence (P21728 whole entry, looked up): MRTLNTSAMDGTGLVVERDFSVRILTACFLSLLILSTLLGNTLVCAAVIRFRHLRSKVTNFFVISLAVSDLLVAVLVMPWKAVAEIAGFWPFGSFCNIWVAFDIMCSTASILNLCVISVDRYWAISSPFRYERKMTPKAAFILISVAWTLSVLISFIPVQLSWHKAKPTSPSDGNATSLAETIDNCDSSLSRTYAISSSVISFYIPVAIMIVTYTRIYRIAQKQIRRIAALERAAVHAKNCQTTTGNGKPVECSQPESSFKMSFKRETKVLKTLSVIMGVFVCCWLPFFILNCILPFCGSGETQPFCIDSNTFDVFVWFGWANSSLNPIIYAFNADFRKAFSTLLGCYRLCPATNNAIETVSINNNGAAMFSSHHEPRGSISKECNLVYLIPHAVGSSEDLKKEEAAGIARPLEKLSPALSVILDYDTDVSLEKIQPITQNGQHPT
D3 ag = activates the human D3 dopamine receptor; D3R DiscoveRx beta-arrestin cells, luminescence, 90 min; max activation, %; AID 652048; 410,000 tested, 0.58% active; P35462; in the data active = max activation above about 30%
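Agonist-mode cell screen: cells plated at 1500/well and incubated overnight at 37 °C, then exposed to library compounds for 90 min at 37 °C. Detection reagent was added for 30–60 min at room temperature, and luminescence was read.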
D3 antag = blocks the human D3 dopamine receptor; D3R cells, DiscoveRx beta-arrestin luminescence, antagonist mode; stronger effect = lower value; max response, negative = inhibition, %; 360,000 tested, 2.5% active; in the data active = max response below about -50%
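Cells plated overnight at 1500 cells/well, then exposed to library compounds with dopamine controls for 90 minutes at 37 degrees C. DiscoveRx reagent added for 30–60 minutes at room temperature; luminescence read, quantitative HTS format.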
D1 ag = activates the human D1 dopamine receptor; P21728; HEK293 T-REx D1 cells, calcium flux, agonist mode; activation, % at 2 µM; 360,000 tested, 1% active; in the data active = activation above about 30%
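Tetracycline-induced HEK293 TREx D1 cells, force-coupled to calcium signalling, were dye-loaded with a no-wash calcium kit. Compound was pin-added after a 10 s baseline. Fluorescence was read kinetically at 1 cycle/s for 180 s, with calcium rises flagged as agonism.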
D1 antagonist = human D1 dopamine receptor antagonism; P21728; HEK293 TREx D1 cells, calcium flux, dopamine EC80; stronger effect = lower value; AID 504652; 360,000 tested, 3.2% active; activity change, negative = inhibition, % at 10 µM; in the data active = activity change below about -30%
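Calcium flux readout: force-coupled, inducible Hek293 Trex D1 line, cells induced overnight at 30 C with tetracycline, dye-loaded 30–90 min at RT. Antagonism scored against EC80 dopamine challenge given 180 s after compound.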
A number is an active result; n = inactive; u = inconclusive; x = not tested or not shown; ! = a repeat was not active. Sampled rows, rich in hits. Any-hit rate of the full collection: about 6%.

SMILES	D1 PAM	D3 ag	D3 antag	D1 ag	D1 antagonist
O=C(c1ccoc1)N1CCC2(CC1)Oc1ccc(Cl)cc1C(=O)C21CC(c2ccccc2)=NO1 (configuration not stated)	n	n	n	n	n
Cc1ccccc1Nc1c(-c2ccccn2)nc2ccccn12	n	n	u	n	n
CCCCCCCCN1C(=O)[C@H](CC(=O)NCCCC)C[C@@]2(C(=O)OC)CCCCC=C12	x	n	n	x	x
CC1(C(=O)NS(=O)(=O)c2cccc(OC(F)F)c2)CCN1C(=O)c1cccc(F)c1 (configuration not stated)	x	n	n	x	x
CN1CCN(Cc2cccc(Oc3ccccc3)c2)CC1	n	n	n	n	n
Cc1cc(C(F)(F)F)c(C#N)c(SCC(=O)Nc2nc3ccccc3s2)n1	n	n	n	64.2	n
O=C(Nc1c(-c2ccccc2)[nH][nH]c1=O)c1ccc(-c2ccccc2)cc1	x	n	n	x	x
CCCC(=O)OCCNc1cc(Sc2nccn2C)c2nonc2c1[N+](=O)[O-]	n	n	-91.9	n	-32.1
Cc1ccccc1NC1=C/C(=N\S(=O)(=O)c2cccs2)c2ccccc2C1=O	n	n	-112	n	n
CCN(CC)C(=O)c1ccc2nc(-c3ccccc3)c(-c3ccccc3)nc2c1	n	n	n	n	n
Cc1cc(C)n(-c2nc3ccccc3nc2N2CCN(c3cccc(C(F)(F)F)c3)CC2)n1	n	n	x	n	n
O=c1[nH]cnc2ccc([N+](=O)[O-])cc12	n	n	n	n	n
CN1CCc2c(c3c(n2C)CCN(C)C3c2ccc(F)cc2)C1c1ccc(F)cc1 (configuration not stated)	n	n	n	n	n
COc1cccc(-c2cccc3c2NC(=O)C3(C)Cc2cccc(F)c2)c1 (configuration not stated)	x	n	-70	x	x
CCN(CC)C(=O)Cn1cc(C(=O)C(=O)NCCCN2CCOCC2)c2ccccc21	n	n	n	n	-34
O=C(Cn1c(=O)oc2cc(S(=O)(=O)N3CCCCC3)ccc21)NCc1ccc(F)cc1	n	n	x	41	-37
CCCSc1ncc(Cl)c(C(=O)Nc2ccc(S(=O)(=O)N3CCCCC3C)cc2)n1 (configuration not stated)	n	n	x	n	n
CCCNC(=O)C1(C)CCN(Cc2ccc3ccccc3c2Br)C1 (configuration not stated)	x	n	-51	x	x
C=CCNCCCCOc1ccccc1-c1ccccc1	n	n	-93	n	n
CC(C)c1ccc(NC2(C#N)C(=O)Nc3ccccc32)cc1 (configuration not stated)	n	n	-53.5	n	n
CC(=O)c1cccc(NC(=O)c2nc(-c3ccccc3)n(-c3ccccc3C)n2)c1	n	n	x	n	n
COc1ccccc1N1CCN(C(=S)Nc2cccc(C)c2)CC1	n	n	n	n	n
CCOC(=O)N1CCC(NC(=O)c2ccc(CNS(=O)(=O)c3ccc(F)cc3)cc2)CC1	n	n	n	n	-34
CCc1ccc2oc(C(=O)NCC(c3ccc(OC)cc3)N3CCCCC3)c(C)c2c1 (configuration not stated)	n	n	-77	n	n
CCc1ccccc1NC(=O)CSc1ncc2c(n1)-c1ccccc1N(Cc1ccc(C)cc1)S2(=O)=O	n	n	x	n	-37.0
SMILES	D1 PAM	D3 ag	D3 antag	D1 ag	D1 antagonist
Cc1ccc(-n2nc3c(c2NC(=O)c2ccc4c(c2)OCO4)CS(=O)C3)c(C)c1 (configuration not stated)	n	n	n	n	-52
C[C@@H]1CN([C@@H](C)CO)C(=O)CCCn2nncc2CO[C@@H]1CN(C)C(=O)Nc1cccc(C(F)(F)F)c1	x	n	n	x	x
CSc1ccccc1NS(=O)(=O)c1ccc2c(c1)OCCO2	n	n	-85	n	n
COc1cc(OC)c(N(C)C(=O)c2c(C)oc3ncn(CC(C)C)c(=O)c23)cc1Cl	n	n	x	n	n
O=C(Nc1n[nH]c(C(F)(F)F)n1)C1CC1	n	n	n	n	-33.7
Cc1nc(N)sc1-c1csc(Nc2ccccc2)n1	n	n	-56	n	n
CCC(C(=O)NCCCN(CC)Cc1ccccc1)n1nc(C)c2sc3ccccc3c2c1=O (configuration not stated)	n	n	-84	n	n
CC1CCc2nc(NC(=O)C3CCCO3)sc2C1 (configuration not stated)	n	n	n	n	n
O=C(CCc1c[nH]c2ccccc12)N1CCCC1	n	n	n	n	n
Cc1ccc(C)c(-c2nnc(NC(=O)c3ccc4c(c3)OCCO4)o2)c1	n	n	x	n	-37
Cc1cccc(N2CCN(C3(c4ccccc4)C(=O)c4ccccc4C3=O)CC2C)c1 (configuration not stated)	n	n	x	n	n
CCOC(=O)c1ccc(-c2ccc(/C=C(\C#N)C(=O)Nc3ccc(C)cc3OC)o2)cc1	n	n	x	n	n
O=c1[nH]c(/C=C/c2ccc(Br)cc2)nc2ccccc12	n	n	n	n	n
CCn1c(=O)c([N+](=O)[O-])c(NCCc2ccccc2)c2ccccc21	n	n	n	n	-51.6
Cc1ccc(NCN2C(=O)C(=O)c3ccccc32)nc1	n	n	-64	n	n
COC(=O)C1=NN(c2ccc(Cl)cc2)C2C(=O)N(c3ccccc3OC)C(=O)C12 (configuration not stated)	n	n	n	n	n
Cc1ccc(-c2cc3nccc(-c4cc([N+](=O)[O-])ccc4O)n3n2)cc1	n	n	x	n	n
CC(NC(=O)C12CC3CC(CC(C3)C1)C2)c1ccc2c(c1)OCCO2 (configuration not stated)	n	31.8	n	n	n
NC(=O)C1(N2CCCCC2)CCN(C(=O)Nc2ccc(F)cc2)CC1	n	n	x	n	n
COC(=O)[C@@]12C[C@@H](CC(=O)N3CCN(C(=O)C4CC4)CC3)C(=O)N(Cc3ccccc3)C1=CCC(C)(C)C2	x	n	n	x	x
COc1ccc(-c2nnn3c2nc(NCCc2ccc(OC)c(OC)c2)c2ccccc23)cc1	n	n	x	n	n
Cc1ccc2c(c1)cc1c(=O)n(Cc3ccccc3Cl)nc(C)n12	n	n	x	n	n
CCCCOc1ccc(Cn2c(=O)oc3ccccc32)cc1	n	n	n	n	-39!
COc1ccccc1NC(=O)CSc1ncc2c(n1)-c1cc(Cl)ccc1N(Cc1ccccc1)S2(=O)=O	n	n	x	n	-33.4
CCc1cccc(NC(=O)Cn2c(=O)n(Cc3ccccc3)c(=O)c3c(C)c(C(=O)N(C)C)sc32)c1	n	n	x	n	n
SMILES	D1 PAM	D3 ag	D3 antag	D1 ag	D1 antagonist
OCCn1c(-c2ccc3c(c2)OCO3)csc1=Nc1ccccc1	n	n	-70	n	n
COc1cccc(C(=O)NNC(=O)C2CCCO2)c1 (configuration not stated)	n	n	n	n	n
O=C(Nc1ccc(-c2nc3ccccc3[nH]2)cc1)c1ccco1	n	n	n	n	-45.8
COc1ccc(NC(=O)C2c3ccccc3OCC(=O)N2Cc2cccnc2)cc1 (configuration not stated)	x	n	n	x	x
CCOC(=O)CN(C(=O)CSc1nnc(-c2cccc(OC)c2)o1)c1ccc(F)cc1	n	n	n	56	n
CCn1c(CN2CCCCC2)nc2cc(S(=O)(=O)N3CCCCC3)ccc21	n	n	-81.1	n	n
CC[C@@H](C)CCCCC(=O)N[C@@H](CCNCS(=O)(=O)O)C(=O)N[C@H](C(=O)N[C@@H](CCNCS(=O)(=O)O)C(=O)N[C@H]1CCNC(=O)[C@H]([C@@H](C)O)NC(=O)[C@H](CCNCS(=O)(=O)O)NC(=O)[C@H](CCNCS(=O)(=O)O)NC(=O)[C@H](CC(C)C)NC(=O)[C@@H](CC(C)C)NC(=O)[C@H](CCNCS(=O)(=O)O)NC1=O)[C@@H](C)O	x	n	x	x	x
O=C(C1CCCO1)N1CCN(S(=O)(=O)c2ccc(Cl)cc2)CC1 (configuration not stated)	n	n	n	n	-47
Cc1ccccc1CS(=O)(=O)c1ncc(Cl)c(C(=O)Nc2ccc(F)cc2)n1	n	n	-84	n	n
CC(C)(C)OC(=O)CC(=O)NNC(=O)c1nc2ccccc2[nH]1	n	x	x	n	n
CCSc1nnc2n(N)c(=O)c3ccccc3n12	n	x	x	n	-85

Screening results deposited in PubChem BioAssay by National Center for Advancing Translational Sciences (NCATS).
